# Reference: PubChem BioAssay (Tox21)
# “And” between values parts separate entries of the source, which are not always exact repeats. Equal entries are not always repeated. Results filed as inconclusive are left out. A call without a number means that no potency is given here. The source made the active and inactive calls. Unless noted, calls come from the whole dose curve; as a rule, active = well fitted curve in the direction sought with a large enough effect in the repeat runs; inconclusive = weak or mixed curves; inactive = no such curve, though single readings can be large; an effect the other way counts as inactive or inconclusive.
# Legend:
# [1] = qHTS assay to identify small molecule antagonists of the androgen receptor (AR) signaling pathway using the MDA cell line in the presence of 0.5 nM R1881 - cell viability counter screen (AID 1259242); note: nearly all actives have a fitted effect of over 45% in size
# In short: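 Live-cell protease activity was measured by CellTiter-Fluor fluorescence after 30 min. Before that, MDA-kb2 MMTV-luciferase cells had 16 hr at 37C without CO2, exposed to test compounds and 0.5 nM R1881 final.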
# [2] = biological target: Estrogen receptor (Homo sapiens) (UniProt P03372); test: qHTS assay to identify small molecule antagonists of the estrogen receptor alpha (ER-alpha) signaling pathway using the BG1 cell line in the presence of 0.1 nM 17-beta-estradiol (AID 1259244); note: nearly all actives have a fitted effect of over 50% in size
# Estrogen receptor (Homo sapiens), sequence (P03372 whole entry, looked up): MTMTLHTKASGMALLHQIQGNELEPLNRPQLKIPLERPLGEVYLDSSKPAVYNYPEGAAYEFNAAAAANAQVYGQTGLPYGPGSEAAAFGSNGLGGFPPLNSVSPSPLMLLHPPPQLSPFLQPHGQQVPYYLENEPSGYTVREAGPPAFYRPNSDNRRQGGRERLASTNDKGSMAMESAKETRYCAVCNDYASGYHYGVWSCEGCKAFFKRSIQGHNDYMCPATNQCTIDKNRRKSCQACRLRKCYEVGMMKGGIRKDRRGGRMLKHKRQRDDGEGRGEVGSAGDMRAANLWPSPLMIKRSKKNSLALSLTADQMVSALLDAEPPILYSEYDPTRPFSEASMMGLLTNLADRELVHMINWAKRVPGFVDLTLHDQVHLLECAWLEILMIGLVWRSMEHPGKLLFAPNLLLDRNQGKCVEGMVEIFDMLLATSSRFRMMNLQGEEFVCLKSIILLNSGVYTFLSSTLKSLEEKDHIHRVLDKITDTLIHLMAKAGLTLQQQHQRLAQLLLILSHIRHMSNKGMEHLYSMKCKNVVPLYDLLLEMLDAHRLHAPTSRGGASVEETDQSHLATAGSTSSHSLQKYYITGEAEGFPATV
# In short: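 Luciferase luminescence (ONE-Glo, 30 min at room temperature) was read after 22 hr at 37C exposure to compounds plus 17beta-estradiol at 0.1 nM final. Cells were VM7Luc4E2 with endogenous ER-alpha and an ERE-driven luciferase, pre-cultured 5 days in hormone-depleted medium.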
# [3] = qHTS assay to identify small molecule phospholipidosis (PLD) inducers (AID 1259344; active = well fitted curve in the direction sought with a large enough effect; an effect the other way counts as inactive or inconclusive)
# In short: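 Phospholipid accumulation was scored by imaging: fixed, Hoechst-counterstained HepG2 cells stained with LipidTOX Red after 24 h compound exposure at 37 C. Read-outs were pit count and pit intensity per well or per cell, with amiodarone and DMSO controls.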
# [4] = qHTS assay to identify small molecule HDAC inhibitors (AID 1259364); note: nearly all actives have a fitted effect of over 45% in size; note: potency is the fitted concentration of half-maximal effect
# In short: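 Luminescence read after 30 min room-temperature HDAC-Glo incubation measures cellular class I/II HDAC activity. Compounds were applied for 2 hr at 37 C to HCT-116 wild-type cells seeded the day before.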
# [5] = qHTS assay to identify small molecule HDAC inhibitors - cell viability counter screen (AID 1259365); note: series mostly up to about 92 µM; nearly all actives have a fitted effect of over 50% in size
# In short: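 After overnight seeding at 1,500 cells per well, wild-type HCT-116 cultures took up compounds in DMSO for 2hr at 37 C. Viable cell content came from luminescence with CellTiter-Glo.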
# [6] = qHTS assay to identify small molecule agonists of the sonic hedgehog signaling (Shh) pathway - cell viability counter screen (AID 1259366); note: nearly all actives have a fitted effect of over 50% in size
# In short: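 Same-well cytotoxicity read. Gli1-Luc reporter 3T3 cells; compounds 24hr, 37C/5% CO2; CellTiter-Fluor fluorescence.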
# [7] = qHTS assay to identify small molecule antagonists of the sonic hedgehog signaling (Shh) pathway - cell viability counter screen (AID 1259367); note: nearly all actives have a fitted effect of over 55% in size
# In short: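 Viability was read by CellTiter-Fluor fluorescence in the same wells, reagent added 23 hr into compound treatment and incubated 1 hr at 37C. The 3T3 Gli1-Luc reporter cells (2,000/well) received conditioned medium after compound and ran 24 hr.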
# [8] = qHTS assay to identify small molecule agonists of the sonic hedgehog signaling (Shh) pathway (AID 1259368; calls by dose curve;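 note: NIH/3T3-derived 3T3Gli1-Luc cells carrying a stable Gli1-driven firefly luciferase reporter; series mostly up to about 92 µM; nearly all actives have a fitted effect of over 15% in size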)
# In short: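 Luminescence was read after 30 min at room temperature with luciferase reagent. Before that, 3T3Gli1-Luc cells (NIH/3T3 clone, stable Gli1-Luc reporter; 2,000/well) were exposed to compounds for 24 hr at 37C, 5% CO2, compounds being added 4 hr post-plating.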
# [9] = qHTS assay to identify small molecule antagonists of the sonic hedgehog signaling (Shh) pathway (AID 1259369; calls by dose curve; note: nearly all actives have a fitted effect of over 45% in size)
# In short: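 Antagonist mode: compound added to 3T3 Gli1-Luc cells followed by conditioned-medium stimulation, 24 h at 37 C, 5% CO2. Inhibition taken as loss of Gli1-driven luciferase luminescence.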
# [10] = biological target: Estrogen receptor beta (Homo sapiens) (UniProt Q92731); test: qHTS assay to identify small molecule agonists of the estrogen receptor beta (ER-beta) signaling pathway (AID 1259377; active = well fitted activation curve with a large enough effect in the signal ratio in the repeat runs, not every such curve was filed as active; the % refers to the signal ratio)
# Estrogen receptor beta (Homo sapiens), sequence (Q92731 whole entry, looked up): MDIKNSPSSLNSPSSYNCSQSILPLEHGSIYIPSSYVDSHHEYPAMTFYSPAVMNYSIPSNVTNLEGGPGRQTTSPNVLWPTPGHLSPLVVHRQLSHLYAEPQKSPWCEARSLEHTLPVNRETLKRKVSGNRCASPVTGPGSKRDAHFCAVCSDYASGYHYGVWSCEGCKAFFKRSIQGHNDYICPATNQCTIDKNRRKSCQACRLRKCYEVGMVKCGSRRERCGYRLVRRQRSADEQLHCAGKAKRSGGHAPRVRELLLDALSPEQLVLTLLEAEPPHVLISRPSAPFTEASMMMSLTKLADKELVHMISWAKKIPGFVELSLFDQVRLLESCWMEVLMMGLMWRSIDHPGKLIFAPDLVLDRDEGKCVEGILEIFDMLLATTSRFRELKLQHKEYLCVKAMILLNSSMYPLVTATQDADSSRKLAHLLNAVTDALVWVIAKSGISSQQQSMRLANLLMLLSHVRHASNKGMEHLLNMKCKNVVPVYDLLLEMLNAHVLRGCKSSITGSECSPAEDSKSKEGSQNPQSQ
# In short: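 Read-out: beta-lactamase FRET fluorescence. Cell line: ER-beta-UAS-bla HEK293T in 2% charcoal-stripped FBS. Exposure: 16 hr at 37C. Substrate step: 2 h at room temperature.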
# [11] = biological target: Estrogen receptor beta (Homo sapiens) (UniProt Q92731); test: qHTS assay to identify small molecule antagonists of the estrogen receptor beta (ER-beta) signaling pathway (AID 1259378; active = well fitted inhibition curve with a large enough effect in the signal ratio in the repeat runs, not every such curve was filed as active; the % refers to the signal ratio; note: potency is the fitted concentration of half-maximal effect)
# In short: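 Antagonist mode: compounds added to beta-lactamase reporter HEK293T ER-beta-UAS cells stimulated with E2 (1nM final), 16 hr at 37C. LiveBLAzer B/G FRET substrate, 2 hours room temperature, fluorescence read-out.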
# [12] = qHTS assay to identify small molecule agonists of the androgen receptor (AR) signaling pathway in the presence of an antagonist - cell viability counter screen (AID 1259379);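 note: MDA-kb2 human breast cancer cells carrying an MMTV luciferase reporter; series mostly up to about 92 µM; nearly all actives have a fitted effect of over 25% in size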
# In short: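 Cytotoxicity counter-screen run in the same wells as the nilutamide-challenged (3.0 µM final) AR agonist assay in MDA-kb2 cells. Compounds tested at 15 concentrations for 16 h, 37 °C without CO2; CellTiter-Fluor fluorescence read.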
# [13] = qHTS assay to identify small molecule agonists of the estrogen receptor beta (ER-beta) signaling pathway - cell viability counter screen (AID 1259380); note: nearly all actives have a fitted effect of over 30% in size
# In short: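 Cell viability counter screen: CellTiter-Glo luminescence (30 min, room temperature) measured in the same wells as the beta-lactamase readout, after 16 hr compound exposure at 37C of ER-beta-bla HEK293T cells in 2% charcoal-stripped FBS medium.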
# [14] = biological target: Estrogen receptor (Homo sapiens) (UniProt P03372); test: qHTS assay to identify small molecule agonists of the estrogen receptor alpha (ER-alpha) signaling pathway in the presence of an antagonist (AID 1259383; calls by dose curve; note: top concentration of the series differs between compounds; nearly all actives have a fitted effect of over 15% in size)
# In short: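 Agonist-mode confirmation run in the presence of 10.0nM (final) ICI-182,780 antagonist. The reporter was ERE-driven luciferase in VM7Luc4E2 cells, grown in charcoal-stripped serum. Cells were exposed to 15-concentration compound series for 22hr, then ONE-Glo luminescence was read.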
# [15] = qHTS assay to identify small molecule agonists or antagonists of the thyroid stimulating hormone receptor (TSHR) signaling pathway - wild type cell line counter screen (AID 1259384; calls by dose curve)
# In short: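 Counter screen in untransfected Hek293: compounds (15-point titration, triplicate) plus phosphodiesterase inhibitor Ro20-1724 added after 18 h plating; 30 min RT. Intracellular cAMP via competitive d2/cryptate immunoassay, 1 h incubation.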
# [16] = biological target: Thyrotropin receptor (Homo sapiens) (UniProt P16473); test: qHTS assay to identify small molecule antagonists of the thyroid stimulating hormone receptor (TSHR) signaling pathway (AID 1259385; calls by dose curve; note: nearly all actives have a fitted effect of over 20% in size)
# Thyrotropin receptor (Homo sapiens), sequence (P16473 whole entry, looked up): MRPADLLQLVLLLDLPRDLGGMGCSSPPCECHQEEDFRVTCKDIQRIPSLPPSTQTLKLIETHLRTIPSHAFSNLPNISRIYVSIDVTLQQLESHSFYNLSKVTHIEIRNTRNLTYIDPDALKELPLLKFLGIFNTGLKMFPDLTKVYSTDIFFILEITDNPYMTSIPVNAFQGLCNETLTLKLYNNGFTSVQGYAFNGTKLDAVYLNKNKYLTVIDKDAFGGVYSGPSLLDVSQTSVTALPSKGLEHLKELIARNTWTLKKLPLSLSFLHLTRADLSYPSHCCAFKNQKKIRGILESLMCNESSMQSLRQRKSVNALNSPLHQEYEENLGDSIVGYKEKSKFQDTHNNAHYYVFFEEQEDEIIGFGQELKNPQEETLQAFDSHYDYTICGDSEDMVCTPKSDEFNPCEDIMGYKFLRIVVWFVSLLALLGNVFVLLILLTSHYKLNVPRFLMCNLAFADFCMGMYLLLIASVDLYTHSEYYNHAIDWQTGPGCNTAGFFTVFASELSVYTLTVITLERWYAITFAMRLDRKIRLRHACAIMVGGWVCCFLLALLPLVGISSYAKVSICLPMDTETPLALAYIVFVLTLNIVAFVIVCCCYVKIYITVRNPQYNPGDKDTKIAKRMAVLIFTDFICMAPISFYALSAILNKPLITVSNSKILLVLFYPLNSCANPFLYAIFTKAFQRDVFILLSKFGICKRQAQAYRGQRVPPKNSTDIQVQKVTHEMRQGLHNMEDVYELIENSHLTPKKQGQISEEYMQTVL
# In short: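 Antagonist mode: compound-treated TSHR-expressing HEK293 cells were stimulated with 1.5 ng/mL TSH (final) in presence of Ro20-1724 for 30 min at RT. HTRF cAMP detection after 1 h; each compound tested at 15 concentrations, triplicate.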
# [17] = qHTS assay to identify small molecule agonists of the estrogen receptor alpha (ER-alpha) signaling pathway in the presence of an antagonist - cell viability counter screen (AID 1259386); note: series mostly up to about 92 µM; nearly all actives have a fitted effect of over 30% in size
# In short: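 Compounds tested at 15 concentrations for 22 h at 37C alongside 10.0nM (final) ICI-182,780 antagonist, in VM7Luc4E2 cells grown in phenol red-free, charcoal-stripped medium. Viability read by CellTiter-Fluor fluorescence after 1 h reagent incubation.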
# [18] = biological target: Androgen receptor (Homo sapiens) (UniProt P10275); test: qHTS assay to identify small molecule antagonists of the androgen receptor (AR) signaling pathway using the MDA cell line in the presence of 0.5 nM R1881 (AID 1259243); note: nearly all actives have a fitted effect of over 50% in size
# Androgen receptor (Homo sapiens), sequence (P10275 whole entry, looked up): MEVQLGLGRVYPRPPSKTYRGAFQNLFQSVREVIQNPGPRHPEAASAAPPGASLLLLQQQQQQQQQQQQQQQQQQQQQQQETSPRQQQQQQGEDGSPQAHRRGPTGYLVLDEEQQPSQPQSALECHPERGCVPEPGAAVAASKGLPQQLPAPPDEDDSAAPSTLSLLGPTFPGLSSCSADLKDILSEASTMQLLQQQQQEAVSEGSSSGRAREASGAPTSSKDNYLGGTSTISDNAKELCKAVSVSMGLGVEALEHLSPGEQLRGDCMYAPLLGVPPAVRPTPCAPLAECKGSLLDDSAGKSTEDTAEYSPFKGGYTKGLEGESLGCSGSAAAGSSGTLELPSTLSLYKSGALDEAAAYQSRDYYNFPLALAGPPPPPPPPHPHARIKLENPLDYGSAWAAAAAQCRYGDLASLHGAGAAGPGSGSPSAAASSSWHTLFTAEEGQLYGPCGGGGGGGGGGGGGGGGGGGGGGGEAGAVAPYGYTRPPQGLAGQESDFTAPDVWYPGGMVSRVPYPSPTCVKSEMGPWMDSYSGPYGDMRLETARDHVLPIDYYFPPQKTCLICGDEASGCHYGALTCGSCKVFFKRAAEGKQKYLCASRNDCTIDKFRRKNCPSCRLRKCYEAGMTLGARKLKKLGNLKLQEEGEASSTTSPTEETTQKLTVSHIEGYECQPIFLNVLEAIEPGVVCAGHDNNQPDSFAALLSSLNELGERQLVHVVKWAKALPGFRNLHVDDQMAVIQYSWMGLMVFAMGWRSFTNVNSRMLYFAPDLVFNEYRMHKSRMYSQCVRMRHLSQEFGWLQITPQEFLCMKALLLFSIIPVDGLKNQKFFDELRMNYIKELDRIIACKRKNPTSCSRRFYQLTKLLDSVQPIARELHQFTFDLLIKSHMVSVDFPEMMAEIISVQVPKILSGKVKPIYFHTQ
# In short: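 Luminescent reporter readout (ONE-Glo, 30 min, room temperature) after 16 hr co-treatment of MDA-kb2 cells with test compounds and 0.5 nM R1881 final, at 37C without CO2. The MMTV-driven luciferase responds to both AR and GR.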
# [19] = biological target: Androgen receptor (Homo sapiens) (UniProt P10275); test: qHTS assay to identify small molecule agonists of the androgen receptor (AR) signaling pathway in the presence of an antagonist (AID 1259381; calls by dose curve; note: nearly all actives have a fitted effect of over 15% in size)
# In short: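 Agonist-mode confirmation run against 3.0 uM final nilutamide: compounds titrated at 15 concentrations onto MDA-kb2 MMTV-luciferase reporter cells. Luminescence measured with ONE-Glo following 16 hr incubation, 37C, 0% CO2.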
Compound,Potency [1],Potency [2],Potency [3],Potency [4],Potency [5],Potency [6],Potency [7],outcome [8],Potency [9],Potency [10],Potency [11],Potency [12],Potency [13],Potency [14],Potency [15],Potency [16],Potency [17],Potency [18],Potency [19]
CCN(CC)C(=O)c1cccc(C)c1,inactive,inactive,inactive,inactive,inactive,inactive,inactive,inactive,inactive,inactive,inactive,inactive,inactive,inactive,inactive,inactive,inactive,,
CCCCC1(COC(=O)CCC(=O)O)C(=O)N(c2ccccc2)N(c2ccccc2)C1=O,inactive,inactive,inactive,inactive,,inactive,inactive,inactive,inactive,,,inactive,inactive,inactive,inactive,inactive,inactive,inactive,inactive
CCCCOC(=O)c1ccc(O)cc1,inactive,,inactive,27.6 µM (active) and 30.6 µM (active),,inactive,inactive,inactive,inactive,inactive,19.3 µM (active),inactive,inactive,,inactive,inactive,inactive,inactive,inactive
